Experiment [1] addresses Bile acid receptor (Homo sapiens) (UniProt Q96RI1). As to the kind of experiment: qHTS assay for small molecule antagonists of farnesoid X receptor signaling (AID 588526). Further: potency means the concentration at half of the fitted maximal effect. The procedure, abridged: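 Concentration-response titrations were fitted to the Hill equation for half-maximal inhibition and maximal response, with data normalised to 50 uM chenodeoxycholic acid and DMSO control wells. Cells: FXR-UAS-bla HEK293T, dialyzed FBS.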
(In general: qHTS replaces the single test concentration by a dilution series.)

For experiment [2] the target is unchanged. The experiment can be described thus: qHTS assay for small molecule agonists of farnesoid X receptor signaling (AID 588527).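 Further: series mostly up to about 77 µM; 0% = vehicle basal and 100% = reference agonist.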 Particulars: HEK293T FXR-UAS-bla, beta-lactamase ratio, 16 h; activation: stronger effect = higher value. The essentials:
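Quantitative HTS used FXR-UAS-bla HEK293T cells with 16 h compound incubation at 37 C. EC50 values came from concentration-response curves normalized to chenodeoxycholic acid.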

Experiment [3] concerns the target Glucocorticoid receptor (Homo sapiens) (UniProt P04150). As to the kind of experiment: qHTS assay for small molecule agonists of glucocorticoid receptor signaling (AID 588532; active means well fitted curve in the direction sought with a large enough effect in the signal ratio, with a control signal flat; the % refers to the signal ratio;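 further: 100% = dexamethasone at 0.1 µM and 0% = DMSO only wells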). The conditions noted are these: HeLa MMTV-bla, beta-lactamase ratio, agonist, 18 h; activation: stronger effect = higher value, percent of dexamethasone control, DMSO zero. The essentials:
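Titration series, up to 92 uM, applied to GRE-bla HeLa cells for 18 h at 37 C. Detection by CCF4 FRET substrate after 2 h at RT.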

Experiment [4] is described as follows: qHTS assay for small molecule antagonists of peroxisome proliferator-activated receptor delta signaling (AID 588535; active means well fitted inhibition curve with a large enough effect in the signal ratio, with a control signal flat, not every such curve was filed as active; the % refers to the signal ratio;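 on max response: cells co-treated with a PPAR-delta agonist as stimulator during compound exposure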). The conditions noted are these: HEK293T PPARd-UAS-bla, beta-lactamase FRET ratio, 18 h; 460 nm channel. The essentials:
(§1)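 Reporter: UAS-bla under PPAR-delta response element, HEK293T host. Medium: 2% charcoal/dextran FBS. Dosing: titration, 18 hrs, 37 C. Detection: CCF4, 2 hrs RT, 405 ex/460 and 530 em.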

The target in experiment [5] is Peroxisome proliferator-activated receptor delta (Homo sapiens) (UniProt Q03181). The description is as above. The essentials:
as §1

Experiment [6] is described as follows: qHTS assay for small molecule agonists of the antioxidant response element (ARE) signaling pathway (AID 651741; active means well fitted activation curve with a large enough effect in the signal ratio; the % refers to the signal ratio; further: potency means the concentration at half of the fitted maximal effect; on activation: % of control where 0% means no effect). The essentials:
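Compounds in DMSO are pinned onto HepG2 ARE-bla cells (2,000/well) that were preincubated 5 h; plates stay 16 h at 37 C, then beta-lactamase activity is detected with LiveBLAzer B/G substrate by fluorescence.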

Experiment [7] in a line: qHTS assay for small molecule agonists of retinoid X receptor alpha signaling (AID 588544). The conditions noted are these: HEK293T RXRa-UAS-bla, beta-lactamase reporter, 18 h; 530 nm emission.
Experiment [8] can be described thus: qHTS assay for small molecule activators of the nuclear factor-kappa B (NF-kB) signaling pathway (AID 651749; active means well fitted activation curve with a large enough effect in the signal ratio; the % refers to the signal ratio; further: series mostly up to about 77 µM; % of control where 0% means no effect). Particulars: NF-kB-bla ME-180 cells, beta-lactamase FRET ratio, 16 h; activation: stronger effect = higher value. The essentials:
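Screening used 2,000 ME-180 reporter cells per well exposed to pinned compound (23 nL) or DMSO; after 16 hr at 37C, beta-lactamase expression under NF-kB control was assessed through FRET.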

The nature of experiment [9]: qHTS assay for small molecule activators of the human pregnane X receptor (PXR) signaling pathway (AID 720659; call rule not given here; further: 0% is about no effect).
Experiment [10] addresses Glucocorticoid receptor (Homo sapiens) (UniProt P04150). As to the kind of experiment: qHTS assay for small molecule antagonists of glucocorticoid receptor signaling (AID 588533; active means well fitted inhibition curve with a large enough effect in the signal ratio, with a control signal flat, not every such curve was filed as active; the % refers to the signal ratio;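 further: cells stimulated with 2 nM dexamethasone as agonist; on the % scale 0 is the no-effect control and ±100 the full control effect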). The essentials:
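Antagonist-mode qHTS: compound titrations added to GRE-bla HeLa cells, then dexamethasone 2 nM final; 18 h, 37 C. CCF4 FRET fluorescence normalized to dexamethasone and DMSO; IC50 from Hill fit.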

The target in experiment [11] is Androgen receptor (Homo sapiens) (UniProt P10275). As to the kind of experiment: qHTS assay for small molecule agonists of androgen receptor signaling (AID 588515; active means well fitted curve in the direction sought with a large enough effect in the signal ratio, with a control signal flat; the % refers to the signal ratio; further: on the % scale 0 is the no-effect control and ±100 the full control effect). The conditions noted are these: AR-UAS-bla HEK293, beta-lactamase ratio, agonist 16 h; stronger effect = higher value. The procedure, abridged:
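EC50 and efficacy came from Hill fits of titrations (up to 92 uM) normalized to 30 nM R1881 as 100% and DMSO as 0%. Compound exposure was 16 h at 37 C on AR-UAS-bla HEK293 cells, with a 405/460/530 nm CCF4 fluorescence read.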

For experiment [12] the target is unchanged. As to the kind of experiment: qHTS assay for small molecule antagonists of androgen receptor signaling (AID 588516; active means well fitted curve in the direction sought with a large enough effect in the signal ratio, with a control signal flat, not every such curve was filed as active; the % refers to the signal ratio; further: on the % scale 0 is the no-effect control and ±100 the full control effect). The procedure, abridged: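 Antagonist-mode qHTS: inhibition of R1881 (10 nM)-driven beta-lactamase expression in GripTite HEK 293 cells is measured after 16 h; values are Hill-derived IC50s normalized between R1881 and DMSO wells.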

“And” between values parts separate entries of the source, which are not always exact repeats. Equal entries are not always repeated. Records with an inconclusive call do not appear. The source made the active and inactive calls. Unless noted, the call rests on the fitted dose curve.

Sequence of Peroxisome proliferator-activated receptor delta (Homo sapiens) (Q03181 whole entry, looked up): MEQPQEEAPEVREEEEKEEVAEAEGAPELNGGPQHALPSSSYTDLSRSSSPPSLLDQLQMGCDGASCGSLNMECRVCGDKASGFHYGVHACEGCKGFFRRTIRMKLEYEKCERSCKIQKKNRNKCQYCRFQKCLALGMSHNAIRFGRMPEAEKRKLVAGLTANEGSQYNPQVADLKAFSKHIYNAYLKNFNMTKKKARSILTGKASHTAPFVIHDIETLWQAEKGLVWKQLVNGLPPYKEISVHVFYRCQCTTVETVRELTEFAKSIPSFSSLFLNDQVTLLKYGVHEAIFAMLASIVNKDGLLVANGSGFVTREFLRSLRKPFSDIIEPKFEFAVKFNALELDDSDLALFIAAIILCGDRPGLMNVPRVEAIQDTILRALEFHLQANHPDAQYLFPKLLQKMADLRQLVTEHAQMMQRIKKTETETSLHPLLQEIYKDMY
Sequence of Bile acid receptor (Homo sapiens) (Q96RI1 whole entry, looked up): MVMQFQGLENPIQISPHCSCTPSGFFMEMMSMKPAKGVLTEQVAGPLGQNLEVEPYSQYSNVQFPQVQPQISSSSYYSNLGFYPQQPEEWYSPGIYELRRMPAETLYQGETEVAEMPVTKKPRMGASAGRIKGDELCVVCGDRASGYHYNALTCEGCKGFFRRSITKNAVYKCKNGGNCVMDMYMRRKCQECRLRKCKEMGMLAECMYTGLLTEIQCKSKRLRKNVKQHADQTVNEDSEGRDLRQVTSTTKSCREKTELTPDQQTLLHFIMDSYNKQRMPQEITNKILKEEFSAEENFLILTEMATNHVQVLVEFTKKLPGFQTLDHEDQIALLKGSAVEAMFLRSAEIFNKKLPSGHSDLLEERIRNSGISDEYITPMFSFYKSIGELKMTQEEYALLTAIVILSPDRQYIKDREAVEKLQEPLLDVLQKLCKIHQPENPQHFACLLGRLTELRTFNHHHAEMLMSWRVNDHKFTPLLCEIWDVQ
Sequence of Glucocorticoid receptor (Homo sapiens) (P04150 whole entry, looked up): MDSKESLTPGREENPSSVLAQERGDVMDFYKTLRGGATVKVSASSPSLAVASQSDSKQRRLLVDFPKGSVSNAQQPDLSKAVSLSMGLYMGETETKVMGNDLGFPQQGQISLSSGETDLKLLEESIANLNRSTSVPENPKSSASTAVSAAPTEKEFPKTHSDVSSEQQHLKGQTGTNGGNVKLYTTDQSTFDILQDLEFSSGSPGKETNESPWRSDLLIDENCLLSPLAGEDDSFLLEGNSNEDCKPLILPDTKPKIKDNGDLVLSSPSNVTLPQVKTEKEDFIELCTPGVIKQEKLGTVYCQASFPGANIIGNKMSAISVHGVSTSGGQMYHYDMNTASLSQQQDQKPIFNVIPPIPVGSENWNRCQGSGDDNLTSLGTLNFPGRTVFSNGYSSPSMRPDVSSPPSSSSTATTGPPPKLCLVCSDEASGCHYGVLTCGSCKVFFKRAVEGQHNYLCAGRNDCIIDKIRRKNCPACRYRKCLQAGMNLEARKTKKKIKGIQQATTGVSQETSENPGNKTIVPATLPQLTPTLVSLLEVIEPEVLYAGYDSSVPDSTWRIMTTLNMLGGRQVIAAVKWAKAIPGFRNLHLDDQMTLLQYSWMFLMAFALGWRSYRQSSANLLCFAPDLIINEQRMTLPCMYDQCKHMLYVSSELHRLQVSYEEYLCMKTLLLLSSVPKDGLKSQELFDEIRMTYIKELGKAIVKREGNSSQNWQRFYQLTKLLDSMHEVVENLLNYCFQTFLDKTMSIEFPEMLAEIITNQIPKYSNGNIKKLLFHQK
Sequence of Androgen receptor (Homo sapiens) (P10275 whole entry, looked up): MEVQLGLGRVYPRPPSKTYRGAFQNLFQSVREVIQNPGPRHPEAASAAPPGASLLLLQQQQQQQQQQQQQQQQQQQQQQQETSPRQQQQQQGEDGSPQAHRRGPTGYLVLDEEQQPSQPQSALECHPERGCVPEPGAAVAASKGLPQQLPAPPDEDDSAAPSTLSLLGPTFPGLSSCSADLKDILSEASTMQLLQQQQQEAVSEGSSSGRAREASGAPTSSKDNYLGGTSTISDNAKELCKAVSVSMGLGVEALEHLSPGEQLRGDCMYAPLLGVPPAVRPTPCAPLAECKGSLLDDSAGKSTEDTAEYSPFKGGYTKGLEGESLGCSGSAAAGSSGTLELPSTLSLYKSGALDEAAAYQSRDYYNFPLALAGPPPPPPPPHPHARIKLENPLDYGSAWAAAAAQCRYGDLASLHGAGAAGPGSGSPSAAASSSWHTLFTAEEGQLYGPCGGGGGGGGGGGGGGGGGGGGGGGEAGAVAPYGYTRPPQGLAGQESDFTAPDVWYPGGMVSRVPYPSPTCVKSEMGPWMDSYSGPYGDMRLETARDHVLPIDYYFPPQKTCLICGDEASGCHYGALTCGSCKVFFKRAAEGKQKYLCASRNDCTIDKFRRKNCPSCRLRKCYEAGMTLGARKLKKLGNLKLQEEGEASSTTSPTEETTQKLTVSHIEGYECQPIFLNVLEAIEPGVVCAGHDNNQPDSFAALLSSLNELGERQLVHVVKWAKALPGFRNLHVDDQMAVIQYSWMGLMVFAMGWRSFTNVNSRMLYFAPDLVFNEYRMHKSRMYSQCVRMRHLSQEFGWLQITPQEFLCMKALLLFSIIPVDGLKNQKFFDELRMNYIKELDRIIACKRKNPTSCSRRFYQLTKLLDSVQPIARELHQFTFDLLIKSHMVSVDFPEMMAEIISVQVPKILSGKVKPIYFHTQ

`CCNC(=O)NC(=O)/C(C#N)=N/OC`: the Potency entry in [1] and in experiment [5] was “inactive” throughout. Also, the activation in [2] is -0.507% (inactive); in experiment [3] it was 3.07% (inactive). Besides, the max response in [4] was found to be 9.94%. Further, the Potency in experiment [6] was 61.1 µM (active).

As to `CCCCC(CC)COC(=O)Cl` (stereo not drawn), the Potency result in experiment [1] and in experiment [6] was “inactive” each time. For the same compound, the activation in experiment [2] is 1.19% (inactive); in experiment [8] it was -0.442% (inactive). Moreover, the max response in [7] was -16.3%. The call in experiment [9] was inactive.

Regarding `O=[N+]([O-])c1ccc(Oc2ccc(C(F)(F)F)cc2[N+](=O)[O-])cc1`, the Potency entry in [1] and in experiment [10] was “inactive” throughout. Further, the activation was -1.37% (inactive) in experiment [2] and -2.99% (inactive) in [3]. Moreover, the Potency in experiment [6] is 48.6 µM (active). Besides, the compound was called inactive in experiment [9].

On to `C=CCC1=C(C)[C@@H](OC(=O)[C@@H]2[C@@H](C=C(C)C)C2(C)C)CC1=O`, for which the Potency result in experiment [1] and in experiment [10] was “inactive” throughout. The results for the activation in [2] and in [3] were 1.33% (inactive) and 1.31% (inactive), respectively. In experiment [7], the max response amounted to 6.67%.

As to `CCC[CH2][Sn]([CH2]CCC)[CH2]CCC`, the values for the activation in experiment [2] and in [3] were 6.72% (inactive) and -13.3% (inactive), respectively.

For `Cc1ccccc1C(=O)Nc1cccc(OC(C)C)c1`, the results for the activation in experiment [11], in experiment [3] and in experiment [8] were -11.5% (inactive), 2.19% (inactive) and 0.221% (inactive), respectively. Moreover, the Potency result in [10], in experiment [5] and in experiment [6] was “inactive” in each case. Besides, the max response in [4] stood at 10.6%.

As to `CCC[CH2][Sn]([CH2]CCC)([O]C(C)=O)[O]C(C)=O`, the results for the Potency in experiment [1] and in experiment [6] were 12.6 µM (active) and 30.6 µM (active), respectively. Further, the results for the activation in experiment [2], in [3] and in experiment [8] were -0.854% (inactive), -12.8% (inactive) and 0.746% (inactive), respectively. Further, in experiment [7], the max response worked out at 5.61%. Also, in [9], the compound was called inactive.

As for `NS(=O)(=O)C(F)(F)C(F)(F)C(F)(F)C(F)(F)C(F)(F)C(F)(F)C(F)(F)C(F)(F)F`, the Potency entry in [1], in experiment [10] and in experiment [5] was “inactive” each time. Moreover, the activation is 4.62% (inactive) in [2], -2.51% (inactive) in experiment [3] and 3.4% (inactive) in experiment [8]. In experiment [4], the max response amounted to 101%. Moreover, the Potency in [6] is 68.6 µM (active).

In the case of `COCc1cnc(C2=NC(C)(C(C)C)C(=O)N2)c(C(=O)O)c1` (stereo not drawn), the Potency result in experiment [12], in experiment [1], in experiment [10] and in [5] was “inactive” each time. The activation in [2] is -0.497% (inactive). Besides, in experiment [4], the max response was -13.7%. Also, the call in experiment [9] was inactive.

Turning to `CCOc1nc(NC)nc(NC(=O)NS(=O)(=O)c2ccccc2C(=O)OC)n1`, the activation in experiment [11] was -6.67% (inactive); in experiment [2], -2.84% (inactive); in experiment [3], 15% (inactive); in experiment [8], 1.48% (inactive). Also, the Potency result in experiment [1], in experiment [10] and in [5] was “inactive” each time. The max response in experiment [4] came out at 16.6%.

For the compound `COC(=O)NS(=O)(=O)c1ccc(N)cc1`, the activation is -1.43% (inactive) and 1.04% (inactive) in experiment [3]; -0.373% (inactive) and -0.594% (inactive) in [8]. In addition, the Potency result in experiment [10] and in experiment [5] was “inactive” each time. Also, the max response in experiment [4] was -5.88%; in [7], -13.8% and -12.5%. Also, the outcome in experiment [9] was inactive.

Consider `CCN(CC)C(=O)C(C)Oc1cccc2ccccc12` (stereo not drawn), for which the Potency result in experiment [1] and in experiment [6] was “inactive” throughout. Besides, the activation in [2] is -1.49% (inactive). Further, in experiment [7], the max response was 5.95%.
